Structures are written as SMILES. Records with an inconclusive call do not appear. The source made the active and inactive calls. Calls follow the shape of the dose curve; as a rule, active = well fitted inhibition curve with a large enough effect; inconclusive = small, poorly fitted or top-dose-only effect; inactive = flat fitted curve, though single readings scatter.

Potency data for 20 compounds are collected here from PubChem BioAssay (NCATS).

Common to all, as to test: qHTS profiling for inhibitors of Plasmodium falciparum proliferation (AID 504749); also: nearly all actives have a fitted effect of over 60% in size
What all share (conditions): P. falciparum in erythrocytes, SYBR Green DNA, 72 h; series mostly up to 28.7 µM
Background: In qHTS, concentration-response curves come from the screen itself.

One assay relates to CP201. The method in brief: (§1)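 Quantitative HTS: compounds pinned into medium, infected erythrocytes added (0.3% parasitemia, 2.5% hematocrit), 72 h culture at 37 C under 5% CO2. Saponin/Triton lysis with SYBR Green I, overnight RT, then fluorescence read.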
A further assay relates to CP203. The method in brief:
as §1

A further assay has as its system CP211. The method in brief:
as §1

The test system of the next assay is CP215. The gist of the method:
as §1

In a further assay the test system is CP217. The method in brief:
as §1

Another assay has as its system CP237. The gist of the method:
as §1

A further assay deals with CP238. The method in brief: as §1
The test system of another assay is CP247. The gist of the method:
as §1

In another assay the test system is CP250. The method in brief:
as §1

The test system of the next assay is CP252. The method in brief:
as §1
Potency is read from the fitted curve at half-maximal effect.

Turning to `CSc1ccc(C(=O)c2[nH]c(=O)[nH]c2C)cc1`, the Potency entry with CP201, in the assay on CP203, with CP211, with CP215, with CP217 and in the assay on CP237 was “inactive” in each case. Besides, the Potency entry with CP238, with CP247, in the assay on CP250 and in the assay with CP252 was “inactive” in each case.
On to `C[N+](C)(C)CCCCCCCCCC[N+](C)(C)C`, for which the Potency is 3.38 µM (active) in the assay on CP201; 1.69 µM (active) with CP203; 1.69 µM (active) in the assay with CP211; 4.26 µM (active) in the assay with CP215; 3.55 µM (active) in the assay on CP217; 3.16 µM (active) in the assay with CP237. The Potency in the assay on CP238 was 5.01 µM (active); with CP247 it was 5.01 µM (active); in the assay on CP250 it was 7.08 µM (active); in the assay on CP252, 3.98 µM (active).
In the case of `CN=C(NC#N)NCCSCc1nc[nH]c1C`, the Potency result in the assay on CP201, in the assay with CP203, with CP211, with CP215, in the assay on CP217 and in the assay on CP237 was “inactive” throughout. Moreover, the Potency result in the assay on CP238, in the assay on CP247, in the assay with CP250 and with CP252 was “inactive” each time.
On to `NC(Cc1ccc(Cl)cc1)C(=O)O` (stereo not drawn), for which the Potency entry in the assay on CP201, in the assay on CP203, in the assay on CP211, in the assay with CP215, in the assay on CP217 and in the assay on CP237 was “inactive” each time. Also, the Potency result in the assay with CP238, in the assay with CP247, in the assay with CP250 and in the assay with CP252 was “inactive” in each case.
Consider `CC(N=C(NC#N)Nc1ccncc1)C(C)(C)C` (stereo not drawn), for which the Potency result in the assay with CP201, in the assay with CP203, in the assay on CP211, in the assay with CP215, in the assay on CP217 and in the assay with CP237 was “inactive” in each case. The Potency entry in the assay with CP238, in the assay on CP247, in the assay on CP250 and in the assay on CP252 was “inactive” each time.
As to `NC/C=C/C(=O)O`, the Potency entry in the assay with CP201, in the assay on CP203, in the assay with CP211, in the assay with CP215, in the assay on CP217 and in the assay with CP237 was “inactive” each time. Also, the Potency result in the assay on CP238, with CP247, in the assay with CP250 and in the assay with CP252 was “inactive” each time.
As for `CC[N+](C)(C)c1cccc(O)c1`, the Potency entry in the assay on CP201, in the assay on CP203, with CP211, in the assay with CP217, in the assay on CP237 and in the assay with CP238 was “inactive” throughout. The Potency entry with CP247, in the assay with CP250 and in the assay with CP252 was “inactive” throughout.
For `COC(=O)[C@@H](N)Cc1ccc(O)c(O)c1`, the Potency entry in the assay with CP201, in the assay with CP203, with CP211, in the assay with CP215, in the assay on CP217 and in the assay on CP238 was “inactive” in each case. The Potency result in the assay with CP252 is “inactive”.
Turning to `Cc1ccc(S(=O)(=O)NC(=O)NN2CCCCCC2)cc1`, the Potency result in the assay with CP201, in the assay on CP203, in the assay with CP211, in the assay with CP215, in the assay on CP217 and with CP237 was “inactive” in each case. The Potency entry with CP238, in the assay with CP247, with CP250 and in the assay on CP252 was “inactive” in each case.
Take `C[C@]12CCC(=O)C=C1CC[C@@H]1[C@@H]2CC[C@@]2(C)[C@H]1CC[C@]2(O)C(=O)CO`: the Potency entry in the assay with CP201, with CP203, in the assay on CP211, in the assay with CP215, in the assay on CP217 and in the assay on CP237 was “inactive” in each case. Moreover, the Potency entry in the assay with CP238, in the assay with CP247 and in the assay with CP252 was “inactive” each time.
As for `CCCCCCCC/C=C\CCCCCCCC(=O)NCc1ccc(O)c(OC)c1`, the Potency result in the assay on CP201, in the assay on CP203, in the assay on CP211 and with CP215 was “inactive” throughout. Besides, the Potency in the assay with CP247 is 7.08 µM (active).
Regarding `CCN1CCc2nc(N)oc2CC1`, the Potency entry in the assay on CP201, in the assay with CP203, in the assay with CP211, in the assay with CP215, in the assay with CP217 and in the assay on CP237 was “inactive” in each case. For the same compound, the Potency entry in the assay with CP238, with CP247, in the assay on CP250 and in the assay on CP252 was “inactive” each time.
As to `COc1ccc([C@@H]2Sc3ccccc3N(CCN(C)C)C(=O)[C@@H]2OC(C)=O)cc1`, the Potency result in the assay with CP201, in the assay on CP203, in the assay with CP211, in the assay on CP215, with CP217 and with CP237 was “inactive” in each case. Moreover, the Potency entry in the assay with CP238, in the assay with CP247, in the assay with CP250 and in the assay on CP252 was “inactive” in each case.
`Cc1ccc(=O)n(-c2ccccc2)c1`: the Potency entry in the assay on CP201, in the assay with CP203, in the assay with CP211, in the assay with CP215, in the assay on CP217 and in the assay with CP237 was “inactive” in each case. The Potency result in the assay with CP238, in the assay on CP247, with CP250 and with CP252 was “inactive” throughout.
On to `O=C1CC2(CCCC2)CC(=O)N1CCCCN1CCN(c2ncccn2)CC1`, for which the Potency entry with CP201, with CP203, in the assay on CP211, in the assay with CP215, in the assay on CP217 and with CP238 was “inactive” in each case. The Potency result in the assay with CP247, with CP250 and in the assay with CP252 was “inactive” throughout.
Take `Cc1cc(C)c(/C=C2\C(=O)Nc3ccccc32)[nH]1`: the Potency result in the assay on CP201, in the assay with CP203, in the assay on CP211, in the assay on CP215, with CP217 and with CP237 was “inactive” in each case. The Potency result with CP238, in the assay on CP247, with CP250 and in the assay with CP252 was “inactive” throughout.
On to `OC(CCN1CCCCC1)(c1ccccc1)C1CCCCC1` (stereo not drawn), for which the Potency result in the assay on CP201, with CP203, with CP211, in the assay on CP215, with CP217 and in the assay on CP237 was “inactive” each time. Further, the Potency result in the assay on CP238, in the assay with CP247, in the assay on CP250 and in the assay with CP252 was “inactive” each time.
Consider `NC(=Nc1ccccc1)Nc1ccccc1`, for which the Potency entry in the assay on CP201, with CP203, in the assay with CP211, in the assay with CP215, with CP217 and in the assay on CP238 was “inactive” each time. In addition, the Potency entry in the assay on CP247, in the assay with CP250 and in the assay on CP252 was “inactive” each time.
`Nc1ncn([C@@H]2O[C@H](CO)[C@@H](O)[C@H]2O)c(=O)n1`: the Potency result with CP201, in the assay on CP203, in the assay on CP211, in the assay on CP215, in the assay on CP217 and in the assay on CP237 was “inactive” throughout. Besides, the Potency result in the assay with CP238, with CP247, with CP250 and in the assay with CP252 was “inactive” throughout.
On to `CCCCOCCOCCOCc1cc2c(cc1CCC)OCO2`, for which the Potency result in the assay with CP201, in the assay with CP203, in the assay on CP211, in the assay with CP215, in the assay on CP217 and with CP237 was “inactive” each time. For the same compound, the Potency result in the assay with CP238, in the assay on CP247, in the assay with CP250 and in the assay with CP252 was “inactive” each time.
